Results on 20 compounds are retold here after PubChem BioAssay (NCATS).

Holding throughout (assay): Cytotoxic Profiling of Annotated Libraries Using Quantitative High-Throughput Screening (AID 1296008); further: nearly all actives have a fitted effect of over 60% in size
Common to all, as to conditions: Five cell lines viability, CellTiter-Glo ATP luminescence, 48-72 h; max response: stronger effect = lower value

One experiment deals with CRL-7250. Summed up: (§1)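 Cells exposed to compounds for 48 or 72 hr at 37 degrees Celsius. Viability read as ATP-coupled luminescence with CellTiter-Glo after 10 min at room temperature.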
In the next experiment the test system is HEK293. Summed up:
as §1

Another experiment deals with HaCat. Summed up:
as §1

The next experiment relates to KB-3-1. Summed up:
as §1

A further experiment relates to NIH3T3. The method, boiled down: as §1

Records with an inconclusive call do not appear. A number with no mark means an inactive call. Active and inactive are the calls of the source. The call rests on the fitted dose curve; in most records, active means well fitted inhibition curve with a large enough effect; inconclusive means small, poorly fitted or top-dose-only effect; inactive means flat fitted curve, though single readings scatter.
On the % scale 0 is the no-effect control and ±100 the full control effect; potency means the concentration at half of the fitted maximal effect.

As for `Nc1ncnc2c1ncn2[C@H]1O[C@@H](C(=O)N2CCN(CC(=O)Nc3cccc4c3CNC4=O)CC2)[C@H](O)[C@@H]1O`, the compound was called inactive with CRL-7250, with HaCat, in the experiment on KB-3-1 and in the experiment on NIH3T3. In addition, in the experiment with HEK293, the max response is 1.78%.

In the case of `C=C1CCC[C@]2(C)CC[C@@](O)(C(=C)C(=O)O)C[C@@H]12`, the max response was -0.228% in the experiment on CRL-7250, -21.6% in the experiment with HEK293, -4.38% in the experiment with KB-3-1 and -3.81% with NIH3T3. For the same compound, the compound was classed as inactive in the experiment with HaCat.

On to `C/C(=C\CCC(C)C1CC(O)C2(C)C3CCC4C(C)(C)C(OC5OCC(O)C(O)C5O)CCC45CC35CC(O)C12C)C(=O)O` (stereo not given), for which the max response in the experiment with CRL-7250 was 3.53%; with HEK293, 0.956%; with HaCat it was 3.75%; in the experiment on KB-3-1 it was 9.72%. Further, in the experiment with NIH3T3, the compound was classed as inactive.

For `C[C@@H]1O[C@@H](OC2C(O[C@H]3[C@H](O[C@H]4CC[C@@]5(C)C(CC[C@]6(C)C5CC=C5C7CC(C)(C)CC(O)[C@]7(C)CC[C@]56C)C4(C)C)O[C@H](C(=O)O)[C@@H](O)[C@@H]3O)OC(CO)C(O)C2O)[C@H](O)[C@H](O)[C@H]1O` (stereo not given in full), the max response in the experiment with CRL-7250 is 4.13%; in the experiment on HEK293, -5.35%; in the experiment with KB-3-1, 3.37%; with NIH3T3 it was 1.38%. Also, the result in the experiment with HaCat was inactive.

With `FC(F)(F)Oc1ccc(-c2ccc3nnc(C(F)(F)F)n3c2)cc1`, the max response in the experiment on CRL-7250 was -1.14%; with HEK293, -7.41%; in the experiment on HaCat, -4.75%. Moreover, the result with KB-3-1 and in the experiment with NIH3T3 was inactive.

For `C=C1CC2C3(C)C=CC(=O)OC(C)(C)C3CC(OC(C)=O)C2(C)C2C(=O)OC(C)C(=O)C12C` (stereo not given), the max response in the experiment on CRL-7250 is -1.41%; in the experiment on HEK293, -7.78%; in the experiment with KB-3-1 it was 1.96%. For the same compound, the compound was called inactive with HaCat and with NIH3T3.

Consider `CC(C)CC[C@@H](O)[C@](C)(O)[C@H]1CC[C@@]2(O)C3=CC(=O)[C@@H]4C[C@@H](O)[C@@H](O)C[C@]4(C)[C@H]3CC[C@]12C`, for which the max response with CRL-7250 was -1.43%; with HEK293 it was 3.83%; in the experiment on HaCat, 4.07%. Moreover, the call in the experiment with KB-3-1 and with NIH3T3 was inactive.

For the compound `O=C(/C=C/c1ccc(O)c(O)c1)O[C@@H]1[C@@H](O)[C@H](OC2CCCCC2O)O[C@H](CO)[C@H]1O` (stereo not given in full), the max response in the experiment on CRL-7250 was 4.08%; with HEK293 it was 1.79%; in the experiment on HaCat it was 2.85%; in the experiment on KB-3-1, 9.07%. In the experiment with NIH3T3, the compound was classed as inactive.

For the compound `C[C@@H]1C(=O)O[C@H](C)[C@H]1C[C@@H](O)[C@](C)(O)[C@H]1CC[C@@]2(O)C3=CC(=O)[C@@H]4C[C@@H](O)[C@@H](O)C[C@]4(C)C3CC[C@]12C` (stereo not given in full), the max response is -1.86% in the experiment with CRL-7250, -25% with HaCat, 8.3% in the experiment on KB-3-1 and 1.28% with NIH3T3. In addition, in the experiment with HEK293, the outcome was inactive.

Regarding `CCCSc1nc(NC2CC2c2ccc(F)c(F)c2)c2nnn(C3CC(OCCO)C(O)C3O)c2n1` (stereo not given), the compound was called inactive with CRL-7250 and in the experiment on HaCat. The Potency in the experiment on HEK293 is 18.4 µM (active). Also, the max response with KB-3-1 is -19.7%; with NIH3T3, -3.04%.

As to `Cc1ccc(-c2c(-c3nn(C)c4ncnc(N5CCC(N6CCCCC6)C5)c34)cnn2C)cc1` (stereo not given), the compound was classed as inactive in the experiment with CRL-7250, with HaCat and in the experiment on KB-3-1. In addition, the results for the max response in the experiment on HEK293 and in the experiment on NIH3T3 were -1.32% and 4.76%, respectively.

On to `CC1OC(O[C@@H]2[C@H](O)[C@@H](OC3OC(CO)C(O)C(O)C3O)[C@H](OC(=O)[C@]34CCC(C)(C)C[C@H]3C3=CCC5[C@@]6(C)CC[C@H](O[C@@H]7O[C@H](C(=O)O)[C@@H](O)[C@H](O[C@@H]8OC[C@@H](O)[C@H](O)[C@H]8O)[C@H]7O[C@@H]7O[C@H](CO)[C@H](O)[C@H](O)[C@H]7O)[C@@](C)(C=O)C6CC[C@@]5(C)[C@]3(C)C[C@H]4O)O[C@@H]2C)C(O)C(O)C1OC1OCC(O)C(O)C1O` (stereo not given in full), for which the max response was -3.77% with CRL-7250 and -1.1% with HEK293. Further, the outcome in the experiment with HaCat, in the experiment with KB-3-1 and in the experiment with NIH3T3 was inactive.

With `CC(C)(O)c1ccc2c(c1)C(=O)C[C@H]1[C@](C)(C(=O)O)CCC[C@]21C`, the values for the max response with CRL-7250, in the experiment on HEK293 and with KB-3-1 were -1.21%, -10.2% and 5.87%, respectively. The call with HaCat and in the experiment on NIH3T3 was inactive.

As for `CC[C@@H]1[C@H]2CCCCN3C(=O)C[C@H]([C@@H]4[C@H]1OC(=O)[C@H]4C)[C@@H]23`, the max response in the experiment with CRL-7250 is -4.41%; with HEK293, -4.7%; in the experiment with KB-3-1, -6.87%. In addition, the outcome with HaCat and in the experiment with NIH3T3 was inactive.

`C/C1=C\CC(C)(C)/C=C/C/C(C(=O)O)=C/CC1`: the results for the max response in the experiment on CRL-7250, in the experiment on HEK293 and in the experiment with KB-3-1 were -3%, -13.3% and -12.2%, respectively. Also, the call in the experiment on HaCat and in the experiment on NIH3T3 was inactive.

As to `COC(=O)[C@H](c1ccccc1Cl)N1CCC2SC(=O)C=C2C1` (stereo not given in full), the max response in the experiment on CRL-7250 was -4.86%; with HEK293 it was -11.7%; in the experiment on KB-3-1 it was 7.5%; with NIH3T3, -12.1%. In addition, in the experiment with HaCat, the compound was classed as inactive.

Consider `CC1=CC(=O)CC(C)(C)C1CCC(C)O[C@@H]1O[C@H](CO)[C@@H](O)[C@H](O)[C@H]1O` (stereo not given in full), for which the outcome with CRL-7250 and with HaCat was inactive. Also, the results for the max response in the experiment on HEK293, in the experiment with KB-3-1 and in the experiment with NIH3T3 were 3.44%, 5.09% and 0.902%, respectively.

As to `Cc1cc(OCCN2CCOCC2)nn1-c1ccc2ccccc2c1`, the max response is -11.2% with CRL-7250, -15.6% with HEK293, -10.7% with KB-3-1 and 2.01% in the experiment on NIH3T3. Further, the compound was called inactive in the experiment on HaCat.

Turning to `CC1(C)CC[C@]2(C(=O)O)CC[C@]3(C)C(=CCC4[C@@]5(C)C[C@H](O)[C@H](O[C@@H]6O[C@H](CO)[C@@H](O)[C@H](O)[C@H]6O)[C@@](C)(CO)C5[C@H](O)C[C@]43C)[C@@H]2C1` (stereo not given in full), the max response in the experiment on CRL-7250 is 3.07%; in the experiment on HEK293, 0.861%; in the experiment with KB-3-1, 3.96%. The outcome with HaCat and with NIH3T3 was inactive.

For `O=C(O)CC/C=C\C[C@H]1CO[C@@H](c2ccccc2Cl)O[C@H]1c1ccccc1O`, the values for the max response in the experiment with CRL-7250, with HEK293 and in the experiment with KB-3-1 were 3.51%, -2.35% and 3.23%, respectively. Also, the outcome in the experiment on HaCat and in the experiment on NIH3T3 was inactive.
